From PubChem BioAssay
Rows were chosen to be rich in hits. Some 18% of all compounds tested hit in one or more screens of this group.
HepG2 tox – qHTS for Inhibitors of TGF-b: Cytotox Counterscreen; HepG2 CAGA-GFP viability, ATP luminescence, 18 h; Potency, µM (series often up to 46.1 µM), without a hit: at the highest dose activity change, negative = cytotoxicity, hits mostly cytotoxic; 410,000 tested, 0.76% active; AID 588856, 2011; also: potency is read from the fitted curve at half-maximal effect
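HepG2 CAGA-GFP cells (1000/well, DMEM with 1% FBS) received compound, then TGF-beta at 500 pg/mL final, and were incubated 18 hours at 37 degrees C. Viability was read by CellTiter-Glo luminescence. Media-only wells were set as complete cell-killing and DMSO as no toxicity.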
TDP1 block – qHTS Assay for Inhibitors of Tyrosyl-DNA Phosphodiesterase (TDP1); Tyrosyl-DNA phosphodiesterase 1 (Homo sapiens), Q9NUW8; recombinant TDP1, AlphaScreen DNA substrate cleavage; Potency, µM (series often up to 130 µM), for inactives: top-dose activity change, negative = inhibition, actives largely listed as inhibitors; 350,000 tested, 0.28% active; AID 485290, 2010; also: potency is read from the fitted curve at half-maximal effect; % is scaled to controls: 0 for no effect and ±100 for the full control effect; nearly all actives have a fitted effect of over 40% in size
Target sequence (Q9NUW8 whole entry, looked up): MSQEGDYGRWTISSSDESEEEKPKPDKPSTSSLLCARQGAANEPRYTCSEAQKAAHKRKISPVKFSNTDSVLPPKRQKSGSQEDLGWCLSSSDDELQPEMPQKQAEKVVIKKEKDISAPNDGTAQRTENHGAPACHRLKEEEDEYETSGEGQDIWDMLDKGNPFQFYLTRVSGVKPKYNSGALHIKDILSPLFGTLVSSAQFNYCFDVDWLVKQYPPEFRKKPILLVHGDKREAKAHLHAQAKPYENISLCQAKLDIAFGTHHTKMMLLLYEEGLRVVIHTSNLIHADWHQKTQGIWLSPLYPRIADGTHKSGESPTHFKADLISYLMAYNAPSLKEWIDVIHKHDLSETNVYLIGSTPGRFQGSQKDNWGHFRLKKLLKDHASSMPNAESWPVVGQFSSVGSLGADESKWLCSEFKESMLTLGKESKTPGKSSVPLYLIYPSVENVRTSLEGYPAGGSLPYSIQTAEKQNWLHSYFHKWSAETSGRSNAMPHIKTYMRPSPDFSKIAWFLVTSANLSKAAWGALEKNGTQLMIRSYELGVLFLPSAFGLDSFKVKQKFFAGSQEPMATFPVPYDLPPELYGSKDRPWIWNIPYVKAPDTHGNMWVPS
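Tdp1 1 nM final; 15 min RT w/ cpd; substrate 15 nM, 5 min; beads 10 ug/ml, 10 min; AlphaScreen read. Neg ctrl: no enzyme.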
DT40 TDP1 CPT – qHTS for Inhibitors of human tyrosyl-DNA phosphodiesterase 1 (TDP1): qHTS in cells in presence of CPT | Potency, µM (doses to about 46.2 µM), inactives show top-dose activity change, negative = growth inhibition, hits mostly inhibitors | chicken DT40 Tdp1-/-;hTDP1 cells + 20 nM CPT, ATP luminescence, 48 h | 420,000 tested, 12% active; also: potency is read from the fitted curve at half-maximal effect; % is scaled to controls: 0 for no effect and ±100 for the full control effect; nearly all actives have a fitted effect of over 55% in size
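Chicken DT40 Tdp1-/- cells complemented with human TDP1, 400 cells/well, exposed to compounds plus 20 nM camptothecin for at least 48 h at 37 C; viability read as ATP content by CellTiter-Glo luminescence.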
TDP1 cell noCPT – qHTS for Inhibitors of human tyrosyl-DNA phosphodiesterase 1 (TDP1): qHTS in cells in absence of CPT | DT40 Tdp1-/- hTDP1 cells, no CPT, ATP luminescence, 48 h | 420,000 tested, 15% active | AID 686978, 2013 | Potency, µM (highest dose often 46.2 µM), for inactives: at the highest dose activity change, negative = growth inhibition, actives largely listed as inhibitors; also: potency is read from the fitted curve at half-maximal effect; % is scaled to controls: 0 for no effect and ±100 for the full control effect; nearly all actives have a fitted effect of over 55% in size
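Chicken DT40 Tdp1-/- cells complemented with human TDP1, screened without camptothecin (DMSO vehicle only), 400 cells/well. Compounds pin-transferred, cells incubated at 37 °C for at least 48 hr. Growth read as ATP-dependent luminescence (CellTiter-Glo, 30 min at RT).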
TGFb SMAD3 inh – qHTS for Inhibitors of TGF-b; HepG2 CAGA-GFP TGF-b/SMAD3 reporter, GFP fluorescence, 18 h; TGF-beta stimulated, 500 pg/mL final; Potency, µM (titrated, usually from 46.1 µM), for inactives: at the highest dose activity, negative = inhibition, actives largely listed as inhibitors; 410,000 tested, 1.2% active; AID 588855, 2011; also: potency is read from the fitted curve at half-maximal effect; % is scaled to controls: 0 for no effect and ±100 for the full control effect; nearly all actives have a fitted effect of over 65% in size
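Using HEPG2 CAGA-GFP reporter cells at 1000 cells/well, we pinned test compounds, stimulated with recombinant TGF-beta (500 pg/mL final) and measured total well GFP after 18 h.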
IL1B secr inh – qHTS for Inhibitors of Inflammasome Signaling: IL-1-beta AlphaLISA Primary Screen. THP-1 LPS/ATP IL-1B secretion, AlphaLISA, 16 h; hits give low values. activity change, % at 57.5 µM. 360,000 tested, 4.7% active. AID 743279, 2014; in the data active = activity change below about -50%; inconclusive = mostly about -30% to -49%; also: % is scaled to controls: 0 for no effect and ±100 for the full control effect
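THP-1 cells pretreated 1 hr with compounds (up to 57.5 uM final), then stimulated with LPS (250 ng/mL final) plus ATP (1.25 mM final); secreted IL-1B measured by AlphaLISA after 16 hr, decreased signal indicating inhibition.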
Starred values were filed as active, the others as inactive; ? = inconclusive; . = no result given; [ ] = another dose, or the depositor's remark. Unless noted, calls follow the shape of the dose curve; as a rule, active = well fitted curve in the direction sought with a large enough effect; inconclusive = small, poorly fitted or top-dose-only effect, or another doubt; inactive = no such curve, though single readings can be large; an effect the other way counts as inactive or inconclusive.

SMILES	HepG2 tox	TDP1 block	DT40 TDP1 CPT	TDP1 cell noCPT	TGFb SMAD3 inh	IL1B secr inh
COc1ccc(-c2noc(CSc3nnc(Cc4ccccc4)n3-c3ccccc3)n2)cc1OC	-50%	10%	23µM*	13µM*	?	.
Cc1ccc2oc(-c3ccc(NC(=O)COc4ccccc4)cc3O)nc2c1	-30%	.	?	?	-7%	.
CC(=O)N1c2ccc(S(=O)(=O)NCCC(=O)NCCc3cccc(C)c3)cc2CC1C (stereo not drawn)	-16%	1%	?	-22%	-20%	-1
CCOC(=O)C1=C(C)N=c2s/c(=C/c3cccc([N+](=O)[O-])c3O)c(=O)n2C1c1cc(OC)c(OC)c(OC)c1 (stereo not drawn)	5%	.	?	7.3µM*	0%	19
C#CCOCCOCCOCCNc1nc(N2CCN(C(=O)CCCCCCCCCCNC(=O)[C@H](CO)n3cc(CCCSC)nn3)CC2)nc(N2CCN(C(=O)CCCCCCCCCCNC(=O)[C@@H]([C@H](C)O)n3cc(C)nn3)CC2)n1	.	0%	.	.	.	.
Cn1cc(-c2cccc(C(F)(F)F)c2)cc(C#N)c1=O	-26%	.	-9%	-23%	6%	13
O=C(CC[C@H]1O[C@@H](n2cnc3c(NC(=O)c4ccccc4)ncnc32)[C@H](O)[C@@H]1O)NCCCN1CCCC1=O	-8%	.	8%	2%	0%	4
O=c1[nH]c2cc3c(cc2cc1C(c1nnnn1Cc1ccccc1)N1CCN2CCCC2C1)OCCO3 (stereo not drawn)	-17%	8%	?	18µM*	-3%	-2
CC(C)NC(=O)N(C)C[C@H]1OCCCC[C@@H](C)Oc2ccc(NC(=O)C3CCCCC3)cc2C(=O)N([C@H](C)CO)C[C@@H]1C	-6%	.	?	12µM*	3%	-12
COc1ccc(-c2cc(C)cc3c2OC(CNC(=O)c2cc(C(C)C)on2)C3)nn1 (stereo not drawn)	.	.	0%[9.04 µM]	-21%	.	.
O=C(NC1CCCC1)c1cc(Nc2cccc(C(F)(F)F)c2)nc2ccccc12	-19%	-4%	?	?	-28%	.
Cc1cccc(N2CCN(C(=O)c3cc4c(=O)n(C)c5ccccc5c4n3C)CC2)c1C	6%	1%	?	16µM*	0%	23
COc1ccc(-c2c(C#N)c(SCc3c(C)noc3C)nc3c2C(=O)CC(C)(C)C3)cc1	-16%	2%	-12%	-24%	2%	66
CN(CCC#N)c1ccc(C=C(C#N)c2cccc(C(F)(F)F)c2)cc1	-26%	.	16µM*	23µM*	-13%	-28
CCc1ccc(NC(=O)CC2C(=O)N(c3ccc(F)cc3)C(=O)N2Cc2ccc(F)cc2)cc1 (stereo not drawn)	-32%	0%	13µM*	?	-19%	.
CCOC(=O)c1sc2ncn(CC(=O)Nc3ccc(F)cc3F)c(=O)c2c1C	-2%	6%	2%	5%	0%	.
CC1CCN(C(=O)Cn2nnc(-c3ccc(C(C)C)cc3)n2)CC1	-6%	.	16µM*	?	-13%	24
CCC1=Nc2cc(C(=O)NCCc3ccccc3)ccc2Sc2ccc(Cl)cc21	-29%	0%	8.2µM*	6.5µM*	-18%	.
COCCNC(=S)N1CCc2cc(OC)c(OC)cc2C1COc1cc(C)cc(C)c1 (stereo not drawn)	-11%	3%	26µM*	?	?	?
COc1ccc(OC)c(NC(=S)NCCSc2ccc(C)cc2)c1	-35%	9%	?	16µM*	?	-10
CCC(=O)Nc1nc(-c2ccc3c(c2)OCCO3)cs1	-30%	5%	?	-21%	-1%	?
Cc1cccc(N2CCN(C(=O)c3ccc4c(c3)NC(=O)C(CSCc3cccc(F)c3)N4)CC2)c1C (stereo not drawn)	.	1%	.	.	.	.
Nc1nnnn1CC(=O)N/N=C/c1cc([N+](=O)[O-])ccc1Cl	0%	5%	15µM*	10µM*	7%	6
Cc1ccn2cc(CC(=O)O)nc2c1	4%	.	2%	-16%	7%	1
Cc1nc(N[C@@H](Cc2ccccc2)C(=O)O)c2oc3ccccc3c2n1	-52%	5%	-30%	-27%	3%	35
SMILES	HepG2 tox	TDP1 block	DT40 TDP1 CPT	TDP1 cell noCPT	TGFb SMAD3 inh	IL1B secr inh
Cc1cc(N/N=C/c2ccc(F)cc2)nc(NCc2ccccc2)n1	-53%	.	8.2µM*	12µM*	-5%	-96*
Cc1cc(N2CCN(C)CC2)nc2ccc(NC(=O)CCC(=O)N3CCN(c4ccc([N+](=O)[O-])cc4)CC3)cc12	-26%	1%	26µM*	18µM*	?	-22
COC(=O)c1nnc(SC)nc1C(=O)OC	.	-4%	.	.	.	.
Cc1ccc(N(Cc2ccco2)C(=O)c2ccc(N3CCCCC3)c([N+](=O)[O-])c2)cc1	-4%	11%	21µM*	5.8µM*	?	-22
Cc1ccc(OCC(=O)N/N=C\c2c(C)n(C)c3ccccc23)c([N+](=O)[O-])c1	-20%	2%	?	18µM*	-9%	?
O=C(COC(=O)c1ccc(OC(F)(F)F)cc1)Nc1ncccn1	-14%	22µM*	21µM*	17%	-5%	4
CCNC(=O)C1(C)CCN(Cc2ccccc2-c2ccccc2)C1 (stereo not drawn)	-6%	.	?	?	-2%	16
Cn1c(SCC(=O)NN2C(=O)NC(C)(c3ccccc3)C2=O)nnc1-c1ccncc1 (stereo not drawn)	0%	0%	-15%	29µM*	2%	0
COc1ccc(OC)c(-c2noc(CSc3nnc(-c4ccccc4)n3-c3ccccc3)n2)c1	-24%	5%	15µM*	5.2µM*	-4%	.
CCCCN1C(=S)NC[C@@H]1Cc1ccccc1	-17%	4%	?	?	-4%	4
COC(=O)c1ccccc1NC(=O)c1cc2cc(C)ccc2n1C	4%	4%	6.5µM*	5.8µM*	1%	.
Cc1ccc[n+](CC(=O)c2ccc(Br)cc2)c1C	-28%	1%	-4%	-1%	-2%	0
CN(C)S(=O)(=O)c1ccc(C(=O)NCCN2C(=O)S/C(=C\c3cccnc3)C2=O)cc1	-42%	0%	?	?	10%	-10
CCc1ccc2c(c1)NC(=O)C2(C)Cc1ccccc1C#N (stereo not drawn)	-17%	.	?	?	?	10
Cc1cc(C)c(OCCN(C)C)c(Cl)c1	1%	-4%	-2%	6%	23%	-6
O=C(Cc1csc(Nc2nc(=S)[nH]c3ccccc23)n1)NCc1cccc(Cl)c1	-22%	8%	?	18µM*	-7%	19
